Test system: P. falciparum NF54-pfs16-GFP late (IV-V) stage gametocytes
Assay: relative % inhibition of viable gametocyte number; higher = more gametocytocidal
Conditions: 5 µM; stage: late (IV-V) gametocyte; incubation 72 h
How it was run: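 Compound was tested in duplicate at 5 or 0.5 µM on magnet-isolated NF54 pfs16-GFP gametocytes, taken either early (I/IIa, day 2) or late (day 8) and plated at 10% parasitaemia, 0.1% haematocrit. Incubation ran 72 h at 37°C, 5% CO2, 5% O2, followed by overnight MitoTracker Red staining and confocal imaging. Relative inhibition, based on counts of elongated GFP objects with above-cut-off MitoTracker signal, was normalised to in-plate vehicle and positive-control wells.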

Compared with `OC(Cn1nnc2ccccc21)Cn1c2ccc(Br)cc2c2cc(Br)ccc21` (stereo not drawn), `CCN(CC)CCn1c(=N)n(CC(O)c2ccc(Cl)c(Cl)c2)c2ccccc21` (stereo not drawn) is higher in relative % inhibition: 43.4% for the first, 89.4% for the second.

First: COc1ccc(CN2CCCC(C(=O)c3ccc(C(F)(F)F)cc3)C2)c(O)c1 (stereo not drawn)
Second: Cc1[nH]c(-c2ccc(F)cc2)cc1C(=O)NC1CCN(Cc2ccccc2)CC1
The relative % inhibition of the first is higher: 16.7% for the first, 15.4% for the second.

Compared with `Cc1ccc(Nc2nc(NCCO)c3ccccc3n2)cc1C`, `CCCc1c(C)nc2ccccc2c1O` is higher in relative % inhibition: 53.9% for the first, 72.3% for the second.

Compared with `COc1ccc(C2=C(c3ccc(OC)cc3)C3(c4ccccc4)C(=O)C2(c2ccccc2)C2C(=O)N(c4ccc(C)cc4)C(=O)C23)cc1` (stereo not drawn), `COc1ccccc1N1C(=N)SC(=Cc2ccc(OCc3ccccc3F)cc2)C1=O` is higher in relative % inhibition: 28.5% for the first, 69.4% for the second.

First: Nc1ccc(-c2nc3cc(Cc4ccc5[nH]c(-c6ccc(N)cc6)nc5c4)ccc3[nH]2)cc1
Second: CCOc1cccc(C(=O)Nc2ccc(-c3nc4ccccc4[nH]3)cc2)c1
The relative % inhibition of the first is higher: 85.1% for the first, 17.9% for the second.

Going from `CCOc1cc2c(cc1OCC)C(c1cc(C)c(O)c(C)c1)NCC2` (stereo not drawn) to `CCOC(=O)c1cnc2c(CC)cccc2c1O`, the relative % inhibition rises from 34.7% to 45.2%.

Going from `CCN1CCN(Cc2ccc(NC(=O)c3cc4ccc5cccnc5c4[nH]3)cc2)CC1` to `Cc1c(C)n(Cc2ccc(F)cc2)c2ccc(C(=O)NCc3ccco3)cc12`, the relative % inhibition rises from 3.45% to 21.7%.

Compared with `O=C(NCc1ccco1)C1CCN(S(=O)(=O)c2ccc(Br)cc2)CC1`, `COc1ccccc1N1CCN(C(CNS(=O)(=O)c2ccc(Cl)cc2)c2cccnc2)CC1` (stereo not drawn) is lower in relative % inhibition: 51.5% for the first, 32.7% for the second.

Compared with `O=C(NC1CCN(Cc2ccccc2)CC1)c1cc2nc(-c3ccc(Cl)s3)cc(C(F)(F)F)n2n1`, `O=c1cc(NC2CCN(CCCc3ccccc3)CC2)c2cc(Cl)ccc2o1` is lower in relative % inhibition: 25% for the first, -6.17% for the second.

Compared with `O=C1C2=C(Nc3ccccc3SC2c2ccccc2)c2ccccc21` (stereo not drawn), `CN1C=C(c2ccc3ccccc3n2)C(c2c[nH]c3ccccc23)c2ccccc21` (stereo not drawn) is lower in relative % inhibition: 55.8% for the first, 34.8% for the second.

Going from `CC1CCCCN1CCCNC(=O)c1ccc2c(c1)sc1nc(-c3ccc(F)cc3)cn12` (stereo not drawn) to `Cc1cc(NCCN2CCCCC2)c2ccc3ccccc3c2n1`, the relative % inhibition rises from 17.8% to 36.7%.

First: O=C(Nc1ccc(Cl)cc1)N1CCN(c2ccc3nncn3n2)CC1
Second: Cc1cc(N2CCN(C3CCCC3)CC2)n2c(nc3ccccc32)c1C#N
The relative % inhibition of the first is lower: -7.25% for the first, 6.77% for the second.

Compared with `COc1ccc(C2c3ccc4ccccc4c3Oc3ncn(CCCn4ccnc4)c(=N)c32)cc1OC` (stereo not drawn), `COc1ccc(-c2cc3c(nn2)-c2ccccc2C3=O)cc1` is higher in relative % inhibition: 74.6% for the first, 96.1% for the second.

Going from `CCN(CC)CCNc1ncnc2c1[nH]c1ccc(Cl)cc12` to `CN(C)CCCNCc1ccc(-c2ccc(F)c(Cl)c2)o1`, the relative % inhibition falls from 24.8% to 20.8%.

Going from `Cc1ccccc1OCCSc1nc2ccc(NC(=O)c3cccs3)cc2s1` to `CCC(c1ccccc1)c1nn2c(-c3cccs3)nnc2s1` (stereo not drawn), the relative % inhibition falls from 35.8% to 12.4%.

First: CCOC(=O)c1c(C)n(-c2ccc(Cl)cc2)c2ccc(OC(=O)C=Cc3ccccc3)cc12
Second: COc1cccc(NC(=O)[C@H](C(C)C)n2c(=O)[nH]c3ccccc3c2=O)c1
The relative % inhibition of the first is lower: 11.5% for the first, 59.9% for the second.

Compared with `CCOc1ccc(CN2CCN(CC(O)COc3ccc(OCC(O)CN4CCN(Cc5ccc(OCC)cc5)CC4)cc3)CC2)cc1` (stereo not drawn), `COc1ccc(Nc2nc(NN=Cc3ccc(O)cc3)nc(Nc3ccc([N+](=O)[O-])cc3)n2)cc1` is higher in relative % inhibition: 8.51% for the first, 31.8% for the second.

Compared with `Cc1ccc(OCCCCCCNCCO)c(C)c1`, `Cn1c(=O)n(C)c2cc(CNCCNc3ccnc4cc(Cl)ccc34)ccc21` is higher in relative % inhibition: -15.5% for the first, 90.2% for the second.

First: O=C(NCC1Cc2cccc(-c3ccncc3)c2O1)c1csc2c1CCCC2 (stereo not drawn)
Second: COc1ccc(C=C2SC(Nc3ccc(F)cc3)=NC2=O)c(OC)c1
The relative % inhibition of the first is lower: -0.912% for the first, 87.9% for the second.

Reference: the supplement of paper PMC3842684
